This is a sample that favours compounds with a hit; in the whole collection about 5.2% have one here.
SMARCA2 act – SMARCA2 (BRM) function activators, primary screen, cell-based, luminescence, high throughput. MG213 cells, MMTV-luciferase reporter, dexamethasone, overnight. activation, % at 9.1 µM. 370,000 tested, 1% active; in the data active means activation above about 7.8%;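 further: 0% = vehicle wells and 100% = reference activator wells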
NR3A LBD binder – binders of NR3A ligand-binding domain, primary screen, biophysical, differential scanning fluorimetry, uHTS. Glutamate receptor ionotropic, NMDA 3A (GRIN3A) ligand-binding domain. NR3A LBD differential scanning fluorimetry, Tm shift; 0% = protein alone, 100% = glycine-bound protein. Tm shift relative to glycine control, % at 25 µM. 340,000 tested, 2.5% active. AID 1259313, 2017;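 active means melting temperature shift of at least 10% of the positive control shift, at one fixed dose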
Vif inh – HIV Vif self-association inhibitors, primary screen, imaging, HEK293T, single point. HEK293T cells, Vif self-association by quenched fluorescence, 24 h. inhibition, % at 7.49 µM. 340,000 tested, 0.35% active. AID 602346, 2012; in the data active means inhibition above about 50%, passing the limit was not always enough
NadD inh – inhibitors of S. aureus NadD, primary screen, biochemical, colorimetric, uHTS; inhibition, % at 20 µM; 360,000 tested, 0.78% active; Nicotinate-nucleotide adenylyltransferase NadD (Staphylococcus aureus N315); AID 602399, 2012; purified NadD enzyme, colorimetric absorbance read-out; in the data active means inhibition above about 26%
esBAF inh – Bmi1 luciferase reporter increase in mESCs, primary screen, esBAF inhibitor project, mouse ES cells, Bmi1 luciferase knock-in, single point; 24 h; 100% = twice the neutral-well signal; reporter increase, % at 12.5 µM; 350,000 tested, 2% active; AID 602393, 2012; in the data active means activation above about 40%;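 further: 0% = median of the plate's neutral control wells and 100% = double that signal; a rise in the Bmi1 reporter signal indicates esBAF inhibition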
SKN-1 block – suppressors of acrylamide-induced Pgst-4::GFP reporter in worms, primary screen, SKN-1 inhibitor project, whole organism, uHTS, GFP/RFP fluorescence ratio, strain VP596 | C. elegans VP596 Pgst-4::GFP/RFP ratio, 24 h | inhibition, % at 21.8 µM | 360,000 tested, 0.49% active;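 active means interference check ratio from 0.5 to 1.5 plus GFP to RFP signal ratio inhibition reaching or exceeding a fixed threshold, cut at about 30% in these data, passing the limit was not always enough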
Starred values were filed as active, the others as inactive; u = inconclusive; x = no result shown.

SMILES	SMARCA2 act	NR3A LBD binder	Vif inh	NadD inh	esBAF inh	SKN-1 block
CC/C(=N\Nc1ccc([N+](=O)[O-])cc1)c1ccccc1	x	-2	-5	-4	x	35*
O=C(N/N=C/c1cc([N+](=O)[O-])ccc1O)c1cc(-c2ccccc2)nc2ccccc12	-1	21*	16	31*	x	14
CCOc1ccc2c(=O)c(Oc3ccccc3OCC)coc2c1	-3	1	-5	-2	64*	36*
NC(=O)c1ccsc1NC(=O)COC(=O)c1ccc(Cl)cc1	6	-16	12	-1	2	0
CN(C)Cc1c(C(=O)N/N=C/c2cccnc2)nnn1-c1nonc1N	1	-1	-20	1	-4	-9
CC(C)(C)NC(=O)CSc1nnc(NC(=O)c2ccccc2Cl)s1	0	-13	-6	-2	x	-12
O=C(Nc1ccc(Br)cc1)c1ccc(N2C(=O)C3CC=C(Cl)CC3C2=O)cc1 (centres undefined)	0	26*	-4	-1	x	9
COc1ccccc1N=Nc1ccc(O)c2ncccc12	2	-16	4	31*	64*	4
Cc1ccsc1C(=O)NNC(=O)C1C2C=CC(C2)C1C(=O)O (centres undefined)	9.0*	0	5	-2	x	-5
CNC[C@H]1Oc2ccc(NC(=O)CCC(F)(F)F)cc2CC(=O)N([C@@H](C)CO)C[C@H]1C	x	x	x	x	0	x
C=CCOC(=O)c1cc(-c2ccc(/C=C3\C(=O)NC(=O)C(C#N)=C3C)o2)ccc1Cl	-1	-1	x	69*	8	-1
O=C(C[C@@H]1C=C[C@@H](NC(=O)C2CCC2)[C@H](CO)O1)NCc1ccncc1	x	x	x	x	-4	x
OC[C@@H]1[C@@H](c2ccc(/C=C/c3ccccc3)cc2)[C@@H]2CN(Cc3ccncc3)CCCCN12	x	x	x	x	9	x
Cc1ccccc1-c1nnc(-c2ccc(Br)cc2)o1	5	0	-2	-8	69*	6
C[C@@H]1CN([C@@H](C)CO)C(=O)c2cc(-c3cccc(F)c3)cnc2O[C@H]1CN(C)C(=O)C1CCC1	x	x	x	x	4	x
CCCCOC(=O)c1ccc(N=Nc2c(C)c(C#N)c(O)[nH]c2=O)cc1	-1	-3	1	52*	35	34
Cc1cn(S(=O)(=O)c2cc(Br)ccc2Br)cn1	8	10*	4	1	x	3
COc1ccc2c(c1)oc(=O)c1ccccc12	3	-3	4	-4	41*	15
C[C@H]1CN([C@@H](C)CO)C(=O)c2cc(NS(=O)(=O)c3ccc(F)cc3)ccc2O[C@H]1CN(C)C(=O)NC1CCCCC1	x	x	x	x	0	x
Cc1cc(C)nc(NC(=S)NC(=O)c2ccccc2F)n1	1	1	7	-1	x	2
Cc1ccc(C(O)c2ncc(-c3ccc4ccccc4c3)[nH]2)cc1 (centres undefined)	1	x	-6	3	53*	2
COCCNC(=O)CSc1nc2cc(OC)c(OC)cc2c(=O)n1Cc1ccc(OC)cc1	4	0	2	9	6	-1
Cc1c(Cc2ccccc2)sc(NC(=O)c2ccco2)c1C(N)=O	5	-15	-6	-1	-10	9
Cc1ccc(-c2nc3cc(C)c(Br)c(C)n3c2Cc2cccc(Cl)c2)cc1	x	x	x	7	x	-7
COc1ccccc1CNC(=O)C[C@@H]1C[C@@H]2c3cc(NS(=O)(=O)c4ccc(F)cc4)ccc3O[C@@H]2[C@H](CO)O1	x	x	x	x	6	x
SMILES	SMARCA2 act	NR3A LBD binder	Vif inh	NadD inh	esBAF inh	SKN-1 block
CO[C@@H]1CN(C)C(=O)c2cc(NC(=O)NC3CCCCC3)ccc2OC[C@@H](C)NC[C@@H]1C	x	x	x	x	-6	x
N/C(=N\OC(=O)c1ccc(Br)cc1)c1ccncc1	4	-30	-4	1	u	24
CCC(C)c1ccc(Nc2ncccc2C#N)cc1 (centres undefined)	5	0	-6	-3	81*	15
C[C@@H]1CN([C@@H](C)CO)C(=O)c2cccc(NC(=O)C3CCCCC3)c2O[C@H]1CN(C)C(=O)Nc1ccc(F)cc1	x	x	x	x	-2	x
O=C(COc1ccc(Cl)cc1)Nc1cnn(Cc2c(Cl)cccc2Cl)c1	-2	2	-5	3	-1	-5
CCOc1ccc(OCc2ccc(C(=O)NN=Cc3ccc[nH]3)cc2)cc1	-6	19*	-7	4	14	17
C[C@H](CO)N1C[C@H](C)[C@@H](CN(C)C(=O)Nc2ccc(F)cc2)Oc2c(NC(=O)c3ccc(-c4nccs4)cc3)cccc2C1=O	x	x	x	x	-1	x
N#C/C(=C(/O)c1ccc([N+](=O)[O-])cc1)c1nc2ccccc2[nH]1	1	-1	-8	10	x	6
O=C(Nc1ccc(Nc2ccccc2)cc1)c1c(Cl)cccc1Cl	-2	-1	4	-5	-1	6
Cc1cc2nc(-c3ccncc3)cc(C(F)(F)F)n2n1	-1	0	10	-1	x	4
OC(c1ccccc1)c1nc(-c2ccccc2)cs1 (centres undefined)	2	x	3	0	52*	9
O=C(COC(=O)c1cc([N+](=O)[O-])ccc1N1CCOCC1)NCc1ccc(F)cc1	-1	0	3	-5	3	-4
COc1ccc(CSCCNC(=S)Nc2ccccc2)cc1Cl	-2	5	0	-10	2	-1
Nc1ccc2c(c1)Cc1c(F)cccc1-2	x	-12	-7	4	57*	9
O=[N+]([O-])c1ccc(-c2cnc3ccccc3n2)cc1	1	4	-9	-5	55*	32
O=C(Nc1ccc2c(c1)[C@H]1C[C@H](CC(=O)N3CCCCC3)O[C@@H](CO)[C@H]1O2)NC1CCCC1	x	x	x	x	3	x
COC(=O)c1cccc(NC(=O)c2cccc(OC)c2)c1	8	2	x	-6	61*	14
O=C(Nc1ccc2c(c1)OCO2)c1cc(-c2ccccc2Cl)on1	4	9	-4	-12	60*	6

Bioassay records: PubChem BioAssay, several laboratories
